Source: PubChem BioAssay (National Center for Advancing Translational Sciences (NCATS))
Nrf2 block: Nrf2 qHTS screen for inhibitors | A549 ARE-Fluc reporter, luciferase luminescence, 18-24 h | Potency, µM (titrated, usually from 46 µM), inactives show at the top dose activity change, negative = inhibition, most hits filed as inhibitors | 360,000 tested, 2.1% active | AID 504444, 2011; also: % is scaled to controls: 0 for no effect and ±100 for the full control effect; nearly all actives have a fitted effect of over 60% in size
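A549 ARE_Fluc cells, 5000/well, 5% FBS OPTI-MEM; compounds in dose-response, 18-24 h at 37 °C/5% CO2; CellTiter-Fluor viability read (Ex 405/Em 525), then BugLite luciferase luminescence = Nrf2 activity.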
ATXN2 expr inh: Primary qHTS for Inhibitors of ATXN expression. HEK-293 ATXN2-luciferase reporter, luminescence, 24 h. Potency, µM (highest dose often 57 µM), for the others: at the top dose activity change, negative = inhibition, actives largely listed as inhibitors. 360,000 tested, 0.72% active. AID 1745845, 2022; also: % is scaled to controls: 0 for no effect and ±100 for the full control effect; nearly all actives have a fitted effect of over 55% in size
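ATXN2-luciferase reporter cells (luciferase flanked by upstream and downstream ATXN2 gene portions) were treated 24 h at 37 °C with compounds at up to 57 uM. SteadyGlo luminescence gave expression; GF-AFC fluorescence gave viability.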
ATXN viability: Viability Counterscreen for Primary qHTS for Inhibitors of ATXN expression; Potency, µM (top dose mostly 56.7 µM), most hits filed as cytotoxic; 400,000 tested, 0.49% active; S2 cells (HEK-293 line with an ATXN2-luciferase reporter) viability, CellTiter-Fluor protease fluorescence, 24 h; also: nearly all actives have a fitted effect of over 40% in size
HepG2 viability: qHTS for Inhibitors of TGF-b: Cytotox Counterscreen. HepG2 CAGA-GFP viability, ATP luminescence, 18 h. Potency, µM (highest dose often 46.1 µM), for the others: top-dose activity change, negative = cytotoxicity, actives largely listed as cytotoxic. 410,000 tested, 0.76% active. AID 588856, 2011
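HepG2 CAGA-GFP cells (1000/well, DMEM with 1% FBS) received compound, then TGF-beta at 500 pg/mL final, and were incubated 18 hours at 37 degrees C. Viability was read by CellTiter-Glo luminescence. Media-only wells were set as complete cell-killing and DMSO as no toxicity.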
TGFb SMAD3 inh: qHTS for Inhibitors of TGF-b | HepG2 CAGA-GFP TGF-b/SMAD3 reporter, GFP fluorescence, 18 h; TGF-beta stimulated, 500 pg/mL final | Potency, µM (titrated, usually from 46.1 µM), for inactives: top-dose activity, negative = inhibition, usual class: inhibitors | 410,000 tested, 1.2% active; also: % is scaled to controls: 0 for no effect and ±100 for the full control effect; nearly all actives have a fitted effect of over 65% in size
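Cell-based qHTS in HEPG2 carrying a CAGA-GFP Smad reporter; compounds added before 500 pg/mL final TGF-beta, 18 h incubation at 37 degrees C, GFP fluorescence quantified per cell by imaging cytometry.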
A549 viability: Nrf2 qHTS screen for inhibitors: counterscreen for cytotoxicity; 390,000 tested, 0.16% active; A549 ARE-Fluc cells, CellTiter-Fluor viability, 18-24 h; Potency, µM (doses to about 46 µM), for the others: at the highest dose activity change, negative = cytotoxicity, hits mostly inhibitors; also: % is scaled to controls: 0 for no effect and ±100 for the full control effect
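A549 ARE-Fluc cells in 5% FBS OPTI-MEM, 5000 cells/well, rested 2 h then exposed to compounds in concentration-response for 18-24 h at 37 °C. Viability by CellTiter-Fluor fluorescence (Ex 405/Em 525) after 30 min; luciferase luminescence (BugLite, 15 min, RT) read afterwards.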
An asterisk follows results filed as active; i = inactive; u = inconclusive; x = no result shown. Compounds with a hit are over-represented: about 3.8% of the library has one in this group of screens. Calls follow the shape of the dose curve; as a rule, active = well fitted curve in the direction sought with a large enough effect; inconclusive = small, poorly fitted or top-dose-only effect, or another doubt; inactive = no such curve, though single readings can be large; an effect the other way counts as inactive or inconclusive. Potency is read from the fitted curve at half-maximal effect.

SMILES	Nrf2 block	ATXN2 expr inh	ATXN viability	HepG2 viability	TGFb SMAD3 inh	A549 viability
N#CCCn1cc(C(=O)Nc2ccc([N+](=O)[O-])cc2)c(-c2cc3ccccc3o2)n1	u	x	25µM*	-42%	u	-9%
Cc1cc(C)c2[nH]c(O)c(N=NC(=S)NCC3CCCO3)c2c1 (stereo unspecified)	3%	-5%	i	-9%	0%	-8%
Cc1c(CCOC(=O)C23CC4(C)CC(C)(CC(C)(C4)C2)C3)sc[n+]1CC(=O)c1ccccc1	-11%	-20%	i	20µM*	10µM*	7%
CC1(C)CC(NC(=O)c2ccc(Cl)c(S(=O)(=O)N(Cc3ccccc3)c3ccccc3)c2)CC(C)(C)N1	19%	u	x	18µM*	u	-22%
COc1ccc(C[C@H]2CN3C(=NC[C@@H]3C(C)C)N2C[C@H](C)NC(=O)c2ccc(C)c(Br)c2)cc1	5%	u	18µM*	-58%	u	u
Cc1sc2ncnc(N3CCC(C(=O)Nc4ccc(Br)cc4Br)CC3)c2c1C	21µM*	-31%	i	-3%	-21%	-13%
COc1ccccc1OCC(=O)N(Cc1ccco1)Cc1ccccc1F	-2%	x	x	-21%	u	5%
COCCCNC(=O)C1CCCN(S(C)(=O)=O)C1 (stereo unspecified)	11%	-9%	i	3.5µM*	9%	4%
Cc1cc(C)c(NC(=O)Nc2ccccc2C)c(Cl)c1	-8%	x	i	1.3µM*	-7%	-4%
O=C(COC(=O)COc1ccccc1)Nc1ncc([N+](=O)[O-])s1	-1%	11%	i	3%	-5%	-1%
CCc1ccc(-c2[nH]nc3nc(-c4ccc(OC)cc4)cc(C(=O)NCCc4ccc(OC)c(OC)c4)c23)cc1	x	u	i	-62%	10µM*	-10%
COc1cc(C(=O)NCC(c2cccs2)N2CCOCC2)cc(Br)c1OCc1ccccc1 (stereo unspecified)	u	x	i	-41%	u	-13%
Cn1c(NC(=O)c2ccccc2NC(=O)C(C)(C)C)nc2ccccc21	16µM*	-29%	u	-21%	u	1%
Cc1ccc(N2CCN(c3nc4ccc(C)cc4n4nnnc34)CC2)c(C)c1	u	x	x	2%	28%	-6%
COc1ccccc1N1CCN(Cc2cc(=O)oc3cc(C)ccc23)CC1	x	-11%	i	-34%	-7%	x
O=C(Cc1ccc(Cl)cc1Cl)Nc1ccncc1	16µM*	-30%	i	-20%	u	3%
Cc1c(OC(C)C(=O)NCC(O)c2ccccc2)ccc2c3c(c(=O)oc12)CCCC3 (stereo unspecified)	u	-22%	i	0.11µM*	-10%	-1%
O=C(CN1CCSC1=O)Nc1ccc(N2CCOCC2)cc1	26%	29%	i	-7%	6%	1%
CN1CCN(C(=S)C(=O)Nc2ccc(Br)cc2)CC1	1%	-2%	i	8%	-6%	-7%
CSc1ccc(CN2CCC(C)(Oc3ccc(-n4ccnc4)cc3)C2)cc1 (stereo unspecified)	x	u	i	-37%	-10%	x
O=[N+]([O-])c1ccc(N2CCN(Cc3cccc([N+](=O)[O-])c3)CC2)cc1	21µM*	u	i	-18%	-12%	u
Cn1c(=O)c2sccc2n2c(CCCC(=O)Nc3ccc(Cl)cc3)nnc12	x	-20%	i	0%	-5%	5%
Cc1ccc(OCC(=O)c2cc(C)n(Cc3cccs3)c2C)c([N+](=O)[O-])n1	12µM*	u	i	5%	-30%	-6%
Cc1cc(SCn2nnc3ccccc3c2=O)nc2ccccc12	2%	36%	i	-13%	0%	18%
O=C(C[C@H]1C[C@H](C(=O)N2CCCCC2)[C@@]2(CCc3ccccc3)c3[nH]c4cc(-c5ccco5)ccc4c3CCN2C1=O)NCCC1=CCCCC1	-12%	-2%	i	2%	-24%	1%
SMILES	Nrf2 block	ATXN2 expr inh	ATXN viability	HepG2 viability	TGFb SMAD3 inh	A549 viability
CNC[C@H](CC1CCCCC1)NC[C@H](CO)NCC1(c2ccccc2)CC1	17%	u	i	-58%	u	-17%
CN(c1ccccc1)S(=O)(=O)c1ccc(NC(=O)c2ccc(-c3ccccc3)cc2)cc1	15µM*	u	i	-1%	-19%	-21%
O=[N+]([O-])c1cccc(CN2CCCCCC2)c1	9%	1%	i	22%	14%	5%
CN1CCN(C(=O)CCN2C(=O)/C(=C/c3cccc(Br)c3)SC2=S)CC1	u	88%	u	-175%	18µM*	0%
Clc1ccc(Cl)c(OCCCCNCc2ccccc2)c1	1%	-13%	i	16µM*	u	16%
O=C(Nc1ccncc1)c1cccc(S(=O)(=O)N2CCCC2)c1	8.2µM*	-17%	i	0%	1%	-19%
CCc1ccc(NC(=O)Cn2c(=O)n(Cc3nc(C)no3)c(=O)c3cc4c(cc32)OCO4)cc1	u	x	x	-17%	1%	12%
C[C@H]1[C@H](C)CC[C@]2(C(=O)O)CC[C@]3(C)C(=CC[C@@H]4[C@@]5(C)C[C@@H](O)[C@H](O)C(C)(C)[C@@H]5CC[C@]43C)[C@H]12	u	0%	u	-49%	u	u
O=C(CSc1ncnc2[nH]ncc12)Nc1nc(-c2ccc(F)c(F)c2)cs1	6.5µM*	x	i	-18%	-18%	7%
CCc1ccc(CN(Cc2ccco2)C(=O)c2cc(-c3ccc(C)c(F)c3)on2)cc1	16µM*	x	x	-10%	x	-3%
C#CCOCCOCCOCCNc1nc(N2CCN(C(=O)CCCCCCCCCCNC(=O)[C@H](CCCCN)n3cc(C[C@@H](C)CC)nn3)CC2)nc(N2CCN(C(=O)CCCCCCCCCCNC(=O)[C@H](CCCN=C(N)N)n3cc(C[C@@H](C)CC)nn3)CC2)n1	u	-20%	x	16µM*	13µM*	u
COC(=O)C1=C(C(=O)OC)C(C(=O)OC)C(C(=O)OC)C(C(=O)OC)(C(=O)OC)C(C(=O)OC)=C1C(=O)OC (stereo unspecified)	u	u	34µM*	-41%	-28%	-19%
CN1/C(=C/c2cccc[n+]2CCO)Sc2ccccc21	u	-10%	i	-30%	-25%	4%
